Screens as filed in PubChem.
Lamin A splicing = qHTS Assay for Modulators of Lamin A Splicing | hit rate 0.01% among 200,000 | AID 1487, 2009 | HeLa LMNA splicing GFP/RFP minigene ratio, 48 h | Potency, µM (titrated, usually from 46.1 µM), for inactives: at the top dose ratio change, negative = inhibition, hits mostly inhibitors; active = well fitted inhibition curve with a large enough effect in the signal ratio, with a control signal flat, not every such curve was filed as active; inconclusive = small, poorly fitted or top-dose-only effect, or effect the other way, or a change in a side signal; the % refers to the signal ratio; note: % is set by controls: 0 for no effect and ±100 for the full control effect
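Read-out is the ratio of GFP to DsRed2 object intensity, acquired by 488 nm laser-scanning cytometry on HeLa lamin A-EGFP minigene reporter cells. Compound incubation 48 hrs at 37 °C in Opti-MEM with 2% FBS; DMSO 0.5% final.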
HPGD inh = qHTS Assay for Inhibitors of HPGD (15-Hydroxyprostaglandin Dehydrogenase) | hit rate 4.3% among 150,000 | 15-hydroxyprostaglandin dehydrogenase [NAD(+)] (Homo sapiens), P15428 | Potency, µM, inactives show top-dose activity change, negative = inhibition, usual class: inhibitors | purified HPGD, NADH fluorescence kinetic, PGE2 substrate | AID 894, 2007; active = well fitted inhibition curve with a large enough effect, not every such curve was filed as active; inconclusive = small, poorly fitted or top-dose-only effect, or another doubt; inactive = no such curve, though single readings can be large or run the other way; note: % is set by controls: 0 for no effect and ±100 for the full control effect
Target sequence (P15428 whole entry, looked up): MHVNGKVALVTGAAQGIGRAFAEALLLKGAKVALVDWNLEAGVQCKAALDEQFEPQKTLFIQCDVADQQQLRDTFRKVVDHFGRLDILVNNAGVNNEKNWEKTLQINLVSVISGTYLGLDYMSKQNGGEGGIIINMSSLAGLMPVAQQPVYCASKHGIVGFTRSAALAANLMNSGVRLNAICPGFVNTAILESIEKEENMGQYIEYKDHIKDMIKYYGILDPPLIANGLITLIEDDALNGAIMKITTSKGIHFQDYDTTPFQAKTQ
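20 nM HPGD preincubated 15 min at room temperature with compound in 50 mM Tris-HCl pH 8, 0.01% Tween 20. Started with 1 mM NAD+ and 30 uM prostaglandin E2; NADH fluorescence (360/450 nm) read 5 times over 30-s intervals, last minus first.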
HTT cytoprotect = qHTS Multiplex Assay to Identify Dual Action Probes in a Cell Model of Huntington: Cytoprotection (ATP); Potency, µM (titrated, usually from 56.4 µM), inactives show cytoprotection (ATP increase), actives largely listed as activators; hit rate 0.14% among 230,000; PC12 HTT-Q103 induced, cytoprotection, ATP luminescence, 40 h; note: % of control where 0% means no effect; nearly all actives have a fitted effect of over 45% in size
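Rat PC12, Q103 Htt exon1-GFP fusion, ecdysone promoter; tebufenozide inducer 100 nM final; compound titration; qHTS, 1500 cells/well; ATPlite luminescent read.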
ALDH1A1 inh = qHTS Assay for Inhibitors of Aldehyde Dehydrogenase 1 (ALDH1A1) | Aldehyde dehydrogenase 1A1 (Homo sapiens), P00352 | AID 1030, 2008 | Potency, µM (titrated, usually from 75.3 µM), inactives show at the highest dose activity, negative = inhibition, most hits filed as inhibitors | hit rate 7.3% among 220,000 | Purified ALDH1A1, NADH fluorescence, propionaldehyde substrate; active = well fitted inhibition curve with a large enough effect, not every such curve was filed as active; inconclusive = small, poorly fitted or top-dose-only effect, or another doubt; inactive = no such curve, though single readings can be large or run the other way;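 note: plate controls were no enzyme wells and a reference inhibitor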
Target sequence (P00352 whole entry, looked up): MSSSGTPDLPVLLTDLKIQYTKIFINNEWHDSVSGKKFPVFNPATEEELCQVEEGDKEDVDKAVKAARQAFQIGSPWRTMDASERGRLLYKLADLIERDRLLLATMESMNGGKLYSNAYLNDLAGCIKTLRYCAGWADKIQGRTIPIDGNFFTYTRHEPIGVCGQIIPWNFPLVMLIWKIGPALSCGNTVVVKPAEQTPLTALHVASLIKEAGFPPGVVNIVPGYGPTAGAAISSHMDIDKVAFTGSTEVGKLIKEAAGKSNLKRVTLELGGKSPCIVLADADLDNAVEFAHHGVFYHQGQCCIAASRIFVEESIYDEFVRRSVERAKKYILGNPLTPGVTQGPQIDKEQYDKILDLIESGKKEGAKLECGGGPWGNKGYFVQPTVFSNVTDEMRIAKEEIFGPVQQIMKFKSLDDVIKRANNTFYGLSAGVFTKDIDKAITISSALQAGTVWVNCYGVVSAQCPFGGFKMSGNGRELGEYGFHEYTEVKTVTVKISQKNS
HTT aggregate = qHTS Multiplex Assay to Identify Dual Action Probes in a Cell Model of Huntington: Aggregate Formation (GFP). PC12 HttQ103-GFP aggregates, Acumen cytometry, 40 h. Potency, µM (top dose mostly 46.1 µM), for inactives: at the highest dose activity change, negative = inhibition, usual class: inhibitors. hit rate 1.1% among 220,000. AID 1688, 2009; note: % is set by controls: 0 for no effect and ±100 for the full control effect; nearly all actives have a fitted effect of over 60% in size
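PC12 cells stably carrying ecdysone-inducible HTT exon 1 Q103–GFP were induced with tebufenozide (100 nM final) and treated with library compounds in titration. GFP aggregates in lysates were counted by laser scanning cytometry.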
The depositor's hits bear a star; ? = inconclusive; / = no result given; [ ] = dose if it differs, or a comment. The list is not random: actives were taken first. Their share in the collection is about 8.8%. Unless noted, calls come from the whole dose curve; as a rule, active = well fitted curve in the direction sought with a large enough effect; inconclusive = small, poorly fitted or top-dose-only effect, or another doubt; inactive = no such curve, though single readings can be large; an effect the other way counts as inactive or inconclusive. Potency is the fitted concentration of half-maximal effect.

SMILES	Lamin A splicing	HPGD inh	HTT cytoprotect	ALDH1A1 inh	HTT aggregate
O=C1CCCc2c1cc(C(=O)O)c(=O)n2-c1ccccc1	?	/	8.4%[10 µM]	0.9%	17.4%[9.22 µM]
Cc1ccc(SCCC(=O)OCn2nnc3ccccc3c2=O)cc1	?	/	2.0%[10 µM]	15µM*	1.1%
Nc1nnc(Cc2ccccc2)s1	22.8%	-9.1%	-9.8%	11.2µM*	9.9%[9.22 µM]
Cc1ccc(NC(=O)COC(=O)CC2CCCC2)cc1Cl	-18.0%[46 µM]	/	-16.9%[10 µM]	22.4µM*	27.8%
O=C(COc1ccccc1)NCC1CCCO1 (stereo unspecified)	-11.0%	-21.1%	7.3%[10 µM]	11.6%	0.8%
Cc1nc2ccccc2c(=O)n1/N=C/c1ccc([N+](=O)[O-])o1	/	/	-7.9%[10 µM]	18.9µM*	17.6%[9.22 µM]
O=C(NNC1=C(C(=O)C(F)(F)F)CCC1)c1ccccc1O	-24.4%	-21.8%	-73.6%	-2.3%	-64.4%
COc1cc(CNC(=O)CSCc2nc3cccnc3n2C2CCCCC2)cc(OC)c1OC	3.2%[46 µM]	/	/	/	/
CSc1nc2sc3c(c2c(=O)n1CC(C)C)CC(C)(C)OC3	/	/	-6.2%[10 µM]	7.2%	4.5%[9.22 µM]
CCN1C(=O)CSc2ccc(C(=O)OC)cc21	-5.6%	3.9%	-5.1%	1.5%	2.3%
CSc1ccccc1C(=O)OCC(=O)NC1CCS(=O)(=O)C1 (stereo unspecified)	/	/	/	-6.5%	11.5%
Oc1c(Br)cc(Br)cc1CN(Cc1cc(Br)cc(Br)c1O)C1CCCCC1	/	-14.5%	-6.0%[10 µM]	8.1%[13.5 µM]	/
COc1ccccc1CCNC(=O)C(=O)NCC(c1ccco1)S(=O)(=O)c1ccc(C)cc1 (stereo unspecified)	-3.4%[46 µM]	/	/	/	/
CCOC(=O)C1=C(SCC(=O)Nc2ccccc2)NC(=O)C(C#N)C12CCCCC2 (stereo unspecified)	14.2%	-4.5%	-3.0%	12.6µM*	15.7%
Ic1ccc2c(c1)N(c1ccccc1)c1cc(Nc3ccc4nc5ccc(I)cc5[n+](-c5ccccc5)c4c3)ccc1N2	/	-16.2%	-4.9%[10 µM]	?	/
Cc1cc(C)c2nc(N3CCC(C(=O)N4CCCC4)CC3)sc2c1	?	12.6µM*	-4.1%	-12.3%	11.6%
Cc1onc(-c2c(F)cccc2Cl)c1C(=O)ONC(=O)c1ccccc1	/	/	-9.7%[10 µM]	-18.5%	-16.1%[9.22 µM]
CC1CCN(c2c(NCc3ccc(C(=O)NCCc4ccc(Cl)cc4)cc3)c(=O)c2=O)CC1	11.6%	?	/	5.9%	7.3%
O=C(C[n+]1ccccc1)Nc1ccccc1Br	/	/	12.1%[10 µM]	1.78µM*	-13.5%[9.22 µM]
CCN(CC)c1ccc(NC(=O)c2cc3c(=O)n4cccc(C)c4nc3n2C)c(C)c1	6.4%[46 µM]	/	/	/	/
CC(C)(C)OC(=O)N1CCC(c2c(C(=O)NCCN3CCOCC3)cnn2-c2ccccc2)CC1	18.0%[46 µM]	/	/	/	/
COc1cccc2c1C(=O)c1c(O)c3c(c(O)c1C2=O)C[C@@](O)(C(=O)CO)C[C@@H]3OC1CC(N)C(O)C(C)O1 (stereo partly specified)	?	/	-57.5%	/	2.51µM*
O=C(CCC1N=C2c3ccccc3N=C(SCc3cccc(F)c3)N2C1=O)NCc1ccc(F)cc1 (stereo unspecified)	-3.9%[46 µM]	/	/	/	/
CN(C)S(=O)(=O)c1ccc(Cl)c(NC(=O)COC(=O)CNC(=O)c2ccco2)c1	-10.4%[46 µM]	/	2.4%	?	17.9%
C/C(CCN1CCCc2nc(C)c(C)cc21)=N\O[C@@H](C)c1cn([C@H](CO)Cc2ccccc2)nn1	/	/	2.8%[10 µM]	?	/
SMILES	Lamin A splicing	HPGD inh	HTT cytoprotect	ALDH1A1 inh	HTT aggregate
CCOC(=O)c1c(NC(=O)c2ccccc2Cl)sc2c1CCCC2	-29.0%[46 µM]	/	/	/	/
COCCn1nnnc1SCC(=O)Nc1ccc2c(c1)OCO2	-10.0%[46 µM]	/	/	20µM*	/
CCOC(=O)C1(CC2CCCCO2)CCN(S(=O)(=O)c2cc(C)cs2)CC1 (stereo unspecified)	/	/	-22.5%[10 µM]	10µM*	-21.4%[9.22 µM]
Cc1ccc(OCC(=O)N2CCN(c3ccc([N+](=O)[O-])c(N4CCOCC4)c3)CC2)cc1	-0.6%	-7.2%	-27.2%	-15.2%	-3.4%
S=C(NCc1ccco1)Nc1cccc(Cl)c1	?	11.2µM*	8.7%[10 µM]	?	-16.3%
CC(C)[C@H](NC(=O)c1ccco1)C(=O)OCC(=O)N1CC(=O)Nc2ccccc21	1.8%[46 µM]	/	-19.7%	14.1µM*	25.4%
CCOC(=O)c1c(C)[nH]sc1=S	2.9%	?	-12.6%	?	11.5%
CCCOc1ccc(N2C(=O)CC(NCCc3ccc(S(N)(=O)=O)cc3)C2=O)cc1 (stereo unspecified)	14.2%	-6.4%	-5.1%[10 µM]	7.94µM*	-9.0%
O=[N+]([O-])c1ccc(-n2nnnc2CN2CCCCC2)cc1	/	/	-22.6%[10 µM]	20µM*	-26.3%[9.22 µM]
C=CCN1c2ccccc2[C@]23C[C@@H](C(=O)OC)N(C(=O)NCCC)C2=NC(C(=O)OC)=C(C(=O)OC)[C@H]13	/	/	-7.6%[10 µM]	/	-24.6%[9.22 µM]
COc1cc2c(cc1NC(=O)COC(=O)Cn1cnc3ccccc31)oc1ccccc12	?	?	-22.5%[10 µM]	11.2µM*	-20.3%
O=C1NC2(CCCCCC2)N=C1c1ccc(Br)cc1	5.8%[46 µM]	/	-24.6%	11.2%	-1.5%
Cc1ccc(C2C3=C(CC(C)(C)CC3=O)Nc3[nH]c(=S)[nH]c(=O)c32)cc1 (stereo unspecified)	-8.9%	17.8µM*	11.5%[10 µM]	-0.3%	18.4%
CCOC(=O)C1(CC2CCCCO2)CCN(Cc2cc3ccccc3[nH]2)CC1 (stereo unspecified)	/	/	-58.0%[10 µM]	1.26µM*	-29.1%[9.22 µM]
CCOc1ccc(-c2ccc(/C=C3/C(=N)N4C=CSC4=NC3=O)o2)c([N+](=O)[O-])c1	-10.9%	?	12.1%[10 µM]	-0.7%	?
O=C(CCN1C(=O)COc2ccccc21)NCCC1=CCCCC1	-11.2%	-12.7%	2.0%[10 µM]	31.6µM*	-0.7%
O=C(O[C@@H](C(=O)O)[C@@H](OC(=O)c1ccccc1)C(=O)O)c1ccccc1	/	-5.8%	?	-2.3%	/
CN(Cc1cccc2cnccc12)C(=O)CCc1nnc(CCc2ccccc2)o1	11.2%[46 µM]	/	-6.7%[10 µM]	28.2µM*	-13.2%[9.22 µM]
CCOC(=O)c1c(-c2cccc([N+](=O)[O-])c2)csc1NC(=O)CCCOc1ccccc1OC	-5.4%	?	-6.2%[10 µM]	28.2µM*	-0.5%
O=C(CSc1nnnn1-c1cccc2c1CCCC2)N1CCCC1	-7.1%	-23.6%	-3.8%[10 µM]	14.1µM*	-6.7%
Cc1nc2sc3c(c2c(=O)[nH]1)CCCC3	/	-8.7%	-1.3%[10 µM]	1.5%[13.5 µM]	7.5%[9.22 µM]
CN(C)c1ccc(NC(=S)c2ccccn2)cc1	?	25.1µM*	-51.3%	?	?
